Structures are written as SMILES. Values joined by “and” are separate entries in the source; they are usually repeats but may differ in a detail not shown here. Equal values may be shown once. The campaign covered roughly 16,000 compounds. About 5,800 (36%) were called active. Roughly 23% stayed inconclusive and do not appear here. The call rests on the fitted dose curve; in most records, active means well fitted curve in the direction sought with a large enough effect; inconclusive means small, poorly fitted or top-dose-only effect, or effect the other way; inactive means no such curve, though single readings can be large or run the other way. This is one part of the list.

The term AC50 denotes the concentration at which the activity in the assay is half-maximal.
On the % scale 0 is the no-effect control and ±100 the full control effect.

The target in this test is Cytochrome P450 2C19 (Homo sapiens) (UniProt P33261). The test is described as follows: Cytochrome panel assay with activity outcomes. The following applies: recombinant CYP, pro-luciferin dealkylation, luminescence, p450-cyp2c19; series mostly up to 57.1 µM.
Chain of Cytochrome P450 2C19 (Homo sapiens) (P33261 whole entry, looked up): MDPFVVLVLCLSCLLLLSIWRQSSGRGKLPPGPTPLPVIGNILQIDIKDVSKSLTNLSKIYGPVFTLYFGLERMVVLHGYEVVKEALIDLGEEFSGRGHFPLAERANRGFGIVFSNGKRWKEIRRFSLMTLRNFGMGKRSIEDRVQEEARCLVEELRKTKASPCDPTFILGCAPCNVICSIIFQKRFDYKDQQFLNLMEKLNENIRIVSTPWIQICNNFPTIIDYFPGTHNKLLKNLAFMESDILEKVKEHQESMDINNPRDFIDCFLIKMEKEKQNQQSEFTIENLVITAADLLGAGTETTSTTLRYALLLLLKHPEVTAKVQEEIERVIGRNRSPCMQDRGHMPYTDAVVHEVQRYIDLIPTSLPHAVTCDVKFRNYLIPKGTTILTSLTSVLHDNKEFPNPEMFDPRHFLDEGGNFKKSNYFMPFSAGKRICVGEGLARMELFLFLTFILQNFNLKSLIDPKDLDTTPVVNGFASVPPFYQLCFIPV
With `Cc1cc(Br)cc(C)c1OCCCCN(C)C`, the AC50 result was “inactive”.
Regarding `Cc1noc(NS(=O)(=O)c2ccc(NC(=O)c3ccc(Br)o3)cc2)c1C`, the AC50 result was “inactive”.
Consider `COc1cccc2c1C(=O)c1c(O)c3c(c(O)c1C2=O)C[C@@](O)(C(=O)CO)C[C@H]3O[C@H]1C[C@@H](N)[C@H](O)[C@@H](C)O1.[W]`, for which the activity, negative = inhibition is 9.1% [at 11.4 µM] (inactive).
For the compound `CN(c1ccc(C(=O)NCC2CCCO2)cc1)S(=O)(=O)c1ccccc1` (centres undefined), the AC50 entry was “inactive”.
As to `O=C(Cn1cc(C(=O)c2ccco2)c2ccccc21)NCc1ccco1`, the AC50 is 2.24 µM (active).
As to `C[C@]1(C2CCCC2)Cc2cc(OCC(=O)O)c(Cl)c(Cl)c2C1=O`, the AC50 result was “inactive”.
Take `CCn1c(SCC(=O)NC2CCCCC2)nnc1-c1cc2cccc(OC)c2o1`: the AC50 is 10 µM (active).
In the case of `C[C@H]1CN(S(=O)(=O)c2cccc3cnccc23)CCN1`, the AC50 result was “inactive”.
Same read-out and setting: in the case of `COc1cccc(-c2ccc3ncnc(NC4CC4)c3c2)c1` it was 1.26 µM (active).
On to `C/C(CCN1CCCc2nc(C)c(C)cc21)=N\OC[C@@H](O)[C@@H]1O[C@@H]2OC(C)(C)O[C@@H]2[C@H]1O`, for which the activity, negative = inhibition is -36.9% [at 11.4 µM] (inactive).
Regarding `FC(F)(F)c1ccc(N2CCOCC2)c(Nc2nc3ccccc3n3cnnc23)c1`, the AC50 is 3.55 µM (active).
On to `O=C(CCN1CCCCC1)c1csc2ccccc12`, for which the activity, negative = inhibition is -22.7% [at 11.4 µM] (inactive).
On to `CC(=O)Nc1ccc(S(=O)(=O)NC(CC(=O)NCCCN2CCOCC2)C(C)C)cc1` (centres undefined), for which the AC50 entry is “inactive”.
Still for that read-out and setting: in the case of `CO/N=C(\C(=O)N[C@@H]1C(=O)N2C(C(=O)O)=C(COC(C)=O)CS[C@@H]12)c1csc(N)n1` it was “inactive”; in that of `COCCn1c(=O)cnc2cnc(Oc3ccccc3)nc21`, 10 µM (active); in that of `CC[N+](CC)(CC)CCOc1cccc(OCC[N+](CC)(CC)CC)c1OCC[N+](CC)(CC)CC`, “inactive”.
Turning to `O=C(N/N=C/c1ccc(Cl)cc1)Nc1ccccc1`, the AC50 is 11.2 µM (active).
The same measure, in the same setting: as for `CC(=O)Nc1ccc(Nc2ncnc3c2cnn3-c2ccccc2)cc1`, the figure is 2.82 µM (active).
`CCOc1ccc(C(=O)Nc2cnn(Cc3ccc(Cl)c(Cl)c3)c2)cc1`: the AC50 is 3.55 µM (active).
For `NS(=O)(=O)c1ccc(N=Nc2nc3[nH]c(=O)[nH]c(=O)c3[nH]2)cc1`, the activity, negative = inhibition is -0.933% [at 11.4 µM] (inactive).
For the compound `Cc1c(-c2ccccc2)oc2c(C(=O)OCCN3CCCCC3)cccc2c1=O`, the AC50 result was “inactive”.
For the compound `Nc1ccc2c3c(cccc13)C(=O)NC2=O`, the AC50 entry was “inactive”.
In the case of `CC(C)(C)c1cc2cccnc2n1Cc1ccccc1`, the AC50 was 10 µM (active).
Turning to `CCOC(=O)[C@]1(CC(=O)O)CCCC1=O`, the activity, negative = inhibition is 5.42% [at 11.4 µM] (inactive).
Consider `CC(=O)N[C@@H]1CONC1=O`, for which the activity, negative = inhibition was 21.6% [at 11.4 µM] (inactive).
In the case of `O=C(N/N=C/c1ccc(Br)s1)c1ccccc1[N+](=O)[O-]`, the half-maximal activity concentration (AC50) is 12.6 µM (active).
Consider `CC(C)OC(=O)C(C#N)c1nc2ccccc2nc1N1CCN(Cc2ccccc2)CC1` (centres undefined), for which the AC50 is 0.00562 µM (active).
As to `C/C(CCN1CCCc2nc(C)c(C)cc21)=N\O[C@@H](C)c1cn([C@H](CO)Cc2ccccc2)nn1`, the activity, negative = inhibition is -18.6% [at 11.4 µM] (inactive) and 31.1% [at 11.4 µM] (inactive).
With `Oc1cc(O)c2c(c1)O[C@H](c1ccc(O)c(O)c1)[C@H](O)C2`, the AC50 result is “inactive”.
Same read-out and setting: as for `CCNc1nc(Sc2ccc(C)cc2)cc(C(F)(F)F)n1`, the figure is 11.2 µM (active).
As for `C[C@@H](C[N+](C)(C)C)OC(N)=O`, the AC50 entry was “inactive”.
For the compound `Cc1ccc(-c2c3c(nc4sc(C(N)=O)c(N)c24)CCC3)cc1`, the AC50 was 14.1 µM (active).
For `CCN(CCO)C[C@H]1CCC[C@H]2CCCC[C@@H]21`, the activity, negative = inhibition was 12.1% [at 11.4 µM] (inactive).
Regarding `Cc1cn([C@H]2C[C@H](O)[C@@H](COC(N)=O)O2)c(=O)[nH]c1=O`, the activity, negative = inhibition is 35.3% [at 11.4 µM] (inactive).
For the compound `O=C(O)c1cscc1Cc1cccs1`, the activity, negative = inhibition is -1.48% [at 11.4 µM] (inactive).
In the case of `COc1cccc(OC)c1C(=O)NC(=S)N1CCN(c2ccc(C(F)(F)F)cc2[N+](=O)[O-])CC1`, the AC50 is 14.1 µM (active).
Regarding `Cc1[nH]n(-c2ccccc2)c(=O)c1CCOC(=O)c1ccc(C(F)(F)F)cc1`, the AC50 was 3.98 µM (active).
In the case of `COC(=O)N1CCC2(CC1)CN(C(=O)Nc1ccccc1)C2`, the AC50 result was “inactive”.
Regarding `CCN(CC(=O)O)CC(=O)O`, the activity, negative = inhibition is 7.01% [at 11.4 µM] (inactive).
Take `CCOC(=O)[C@@]12C[C@@H]1/C(=N/O)c1ccccc1O2`: the AC50 entry was “inactive”.
On to `CCOC(=O)c1cc(C(=O)OCC)cc(-n2cc(O)c(C(=O)OCC)n2)c1`, for which the AC50 was 14.1 µM (active).
In the case of `CNC(=O)c1sc(SC)cc1-c1ccc(Cl)cc1`, the AC50 is 0.0562 µM (active).
`N#Cc1cccc(-c2cc(-n3ccnc3)ncn2)c1`: the AC50 is 0.158 µM (active).
With `CCNC(=O)c1ccc(-n2nc(C(F)(F)F)c3c2CCCC3)cc1`, the AC50 is 5.62 µM (active).
As to `C=CCN(CC=C)C(=O)C(=O)c1cc(C)n(-c2ccc([N+](=O)[O-])cc2)c1C`, the AC50 was 0.126 µM (active).
Regarding `O=C(O)c1cc(S(=O)(=O)N2CCCCC2)ccc1F`, the AC50 entry was “inactive”.
Turning to `C[N+](C)(C)CCCCCCCCCC[N+](C)(C)C`, the AC50 entry is “inactive”.
For `CN1CCc2cc3c(cc2[C@@H]1[C@@H]1C(=O)Oc2c1ccc1c2OCO1)OCO3`, the half-maximal activity concentration (AC50) is 0.02 µM (active).
For `CO/N=C\[C@@H](OC)[C@H](C)/C=C\CC(=O)OC`, the activity, negative = inhibition is -12.9% [at 11.4 µM] (inactive).
As for `O=C(CCCn1c(=S)[nH]c2cc3c(cc2c1=O)OCO3)N1CCN(c2ncccn2)CC1`, the AC50 was 22.4 µM (active).
On the same count and under the same terms, in the case of `CN(C)S(=O)(=O)c1ccc(NC(=O)COC(=O)c2ccccn2)cc1` it was “inactive”.
In the case of `CO[C@H]1COC(=O)[C@H]2CCCN2C(=O)C/C=C\[C@@H](C)[C@H](OC)COC(=O)C/C=C\[C@@H]1C`, the activity, negative = inhibition was 19.4% [at 11.4 µM] (inactive).
On to `Cc1cc(C=O)c(C)n1-c1ccc(NC2CCCC2)c([N+](=O)[O-])c1`, for which the concentration at half-maximal activity (AC50) was 6.31 µM (active).
In the case of `N#Cc1ccc(CN2CCC3(CC2)CCN(C(=O)c2ccncc2)CC3)cc1`, the AC50 entry was “inactive”.
As for `O=S(=O)(NCc1cc(-c2ccc(Cl)cc2)no1)c1ccc(Cl)cc1`, the half-maximal activity concentration (AC50) is 1.58 µM (active).
The same measure, in the same setting: as for `C#CC[N+](CC)(CC)CC#Cc1cccc(Cl)c1`, the entry is “inactive”; as for `Cc1nc2cnc(N(C)C)nc2n(CCC#N)c1=O`, “inactive”; as for `Cc1ccsc1/C=C1/SC(=O)N(CC(=O)N2CCOCC2)C1=O`, “inactive”.
Turning to `CCCCNC(=O)NS(=O)(=O)c1ccc(C)cc1`, the AC50 result is “inactive”.
For the compound `Cn1c(Sc2ccc(-c3cccnc3)n2C)ccc1-c1cccnc1`, the AC50 is 1 µM (active).
For `COc1ccccc1-c1cc(C(=O)Nc2cc(C)n(Cc3ccc(Cl)cc3)n2)no1`, the AC50 was 2.51 µM (active).
For `CNC(=S)N1N=C(c2ccc(OC)cc2)CC1c1ccc(N(C)C)cc1` (centres undefined), the half-maximal activity concentration (AC50) was 3.16 µM (active).
`CCN(CC)CCOc1ccc(/C(=C(\Cl)c2ccccc2)c2ccccc2)cc1`: the AC50 result was “inactive”.
As to `Cc1c(Cl)cccc1NC(=O)c1ccc(-n2ccnc2)nc1`, the concentration at half-maximal activity (AC50) was 0.0447 µM (active).
Regarding `CNC(=O)[C@H](C)[C@H]1C[C@]1(C)[C@H](NC(=O)OCc1ccccc1)c1ccccc1`, the AC50 is 1 µM (active).
The same measure, in the same setting: in the case of `CC(=O)N[C@@H](c1ccccc1)[C@]1(C)C[C@H]1[C@@H](C)C(=O)Nc1ccc2ccccc2c1` it was 0.398 µM (active); in that of `CC(C)NC(=O)CC(=O)N/N=C/c1ccc(Br)cc1`, 3.55 µM (active); in that of `O=C(CSc1nc2ccccc2c(=O)n1NC(=O)Cc1ccccc1)NCc1ccccc1Cl`, 0.794 µM (active).
Same read-out and setting: in the case of `CCCCN(C)Cc1c(C)[nH]c2ccc(Cl)cc2c1=O` it was “inactive”.
Turning to `COC(=O)c1cnn(C(=O)c2ccccc2Br)c1N`, the half-maximal activity concentration (AC50) was 8.91 µM (active).
With `NC(=NCc1ccccc1)NC(=O)c1nc(Cl)c(N)nc1N`, the AC50 entry is “inactive”.
As for `Cc1cccc(C)c1NC(=O)N1CCC(N2CCCCC2)CC1`, the AC50 entry was “inactive”.
Same read-out and setting: as for `COCCCNCCCCOc1c(Cl)cc(C)cc1Br`, the entry is “inactive”; as for `O=C(Nc1nnc(C2CC2)s1)C1Cc2ccccc2CN1S(=O)(=O)c1ccccc1F` (centres undefined), 0.0282 µM (active); as for `COc1ccccc1CCn1c(=O)c(-c2ccc(F)cc2)nc2cncnc21`, 0.316 µM (active).
Still for that read-out and setting: in the case of `Cn1c(=O)[nH]c2ncn(C)c2c1=O` it was “inactive”; in that of `CC1=CC(C)(C)NC(=S)N1c1cccc(C)c1`, 3.98 µM (active); in that of `C[C@@H](CN1CCC(Cc2ccccc2)CC1)[C@@H](O)c1ccc(O)cc1`, “inactive”.
Regarding `O=C(c1cnccn1)N1CCC2(CC1)CN(c1ccncc1)C2`, the AC50 result is “inactive”.
Turning to `COC(=O)c1ccccc1-c1ccc(/C=C2\C(=O)N(c3ccccc3)N=C2c2ccccc2)o1`, the AC50 was 1.41 µM (active).
Consider `COc1cc(NC(=O)c2cc(Cl)ccc2Cl)ccc1-c1cc2ccccc2oc1=O`, for which the AC50 was 0.794 µM (active).
Regarding `N#CCCn1c(=O)c(-c2ccc(Cl)cc2)nc2cnc(N3CCOCC3)nc21`, the AC50 entry was “inactive”.
Same read-out and setting: in the case of `COCCNc1nc(-c2ccccc2C)nc2ccccc12` it was “inactive”.
Regarding `Cc1ccc(C(=O)N2C3C=CC(C3)C2(C(F)(F)F)C(F)(F)F)cc1` (centres undefined), the AC50 is 15.8 µM (active).
In the case of `c1ccc(C(CCN2CC3CCC(CC3)C2)c2ccccc2)cc1`, the activity, negative = inhibition was 21% [at 11.4 µM] (inactive).
On to `C[C@@H](C(=O)O)c1ccc(C(=O)c2cccs2)cc1`, for which the activity, negative = inhibition is -23.7% [at 25.6 µM] (inactive).
As to `Cc1cc(-c2ccccc2)nnc1NCCN1CCOCC1`, the AC50 entry is “inactive”.
In the case of `COc1ccc(/C=C2\OC(=O)c3c(OC)cccc32)cc1OC`, the concentration at half-maximal activity (AC50) is 8.91 µM (active).
In the case of `COc1ccc(CNC(=O)C2CSC(=O)C2)cc1` (centres undefined), the AC50 result is “inactive”.
As to `CN1CCc2c(c3ccccc3n2C)C1`, the AC50 entry was “inactive”.
For `COC(=O)c1c(C)oc2ccc(N(C(=O)c3ccncc3)S(=O)(=O)c3ccccc3)cc12`, the AC50 is 0.631 µM (active).
In the case of `CCOc1ccccc1NC(=O)C(=O)NCC1CCCN1CC` (centres undefined), the AC50 result is “inactive”.
Regarding `Cc1ccc(COc2coc(CO)cc2=O)cc1`, the half-maximal activity concentration (AC50) is 14.1 µM (active).
`O=C(CSC1CC(=O)N(CC(c2ccccc2)c2ccccc2)C1=O)Nc1ccc(Cl)cc1` (centres undefined): the half-maximal activity concentration (AC50) was 1.58 µM (active).
